This note sets out measurements from PubChem BioAssay (Tox21).

Where “and” joins values, the source holds several entries; their conditions need not be identical. Identical values can stand only once. Results filed as inconclusive are left out. Calls of active or inactive are those of the source. Unless noted, the call rests on the fitted dose curve; in most records, active means well fitted curve in the direction sought with a large enough effect in the repeat runs; inconclusive means weak or mixed curves; inactive means no such curve, though single readings can be large; an effect the other way counts as inactive or inconclusive.

A short description of experiment [1]: qHTS assay for small molecule agonists of the p53 signaling pathway (AID 651631; calls by dose curve; further: nearly all actives have a fitted effect of over 15% in size; further: potency means the concentration at half of the fitted maximal effect). The method in brief:
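HCT-116 p53RE-bla reporter line, 16 h compound treatment at 37 °C, then fluorescence after 2 h with B/G FRET substrate.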
(In qHTS, concentration-response curves come from the screen itself.)

The nature of experiment [2]: qHTS assay for small molecules that induce genotoxicity in human embryonic kidney cells expressing luciferase-tagged ATAD5 (AID 651632). Further: nearly all actives have a fitted effect of over 15% in size. Further: potency means the concentration at half of the fitted maximal effect. The method, boiled down:
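HEK293T cells carrying luciferase-tagged ATAD5 were given compound or DMSO vehicle and incubated 16 hr at 37C, 5% CO2. Luciferase activity was read after 30 min at room temperature with Amplite; a rise signals genotoxic stress.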

Experiment [3] is described as follows: qHTS assay for small molecule agonists of the p53 signaling pathway - cell viability (AID 651633; calls by dose curve;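 further: p53RE-bla HCT reporter cells with a stable beta-lactamase p53 reporter; series mostly up to about 83 µM; nearly all actives have a fitted effect of over 30% in size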). The method, boiled down: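 p53RE-bla cells were treated with compound for 16 hours at 37 C. Cytotoxicity was then measured as CellTiter-Glo luminescence after 30 min at room temperature.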
A short description of experiment [4]: qHTS assay for small molecules that induce genotoxicity in human embryonic kidney cells expressing luciferase-tagged ATAD5 - cell viability (AID 651634; calls by dose curve; further: nearly all actives have a fitted effect of over 25% in size; further: potency means the concentration at half of the fitted maximal effect). The method, boiled down:
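HEK293T cells carrying luciferase-tagged ATAD5, 2,000 cells/well, exposed to compound for 15.5 hr at 37C. Viability read as live-cell protease activity by CellTiter-Fluor fluorescence after 30 min at 37C.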

The nature of experiment [5]: qHTS assay for small molecule disruptors of the mitochondrial membrane potential - cell viability (AID 720634; calls by dose curve;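 further: human HepG2 liver cancer cells; series mostly up to about 83 µM; nearly all actives have a fitted effect of over 20% in size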). The method in brief: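 HepG2 cells, 2,000 per well, attached overnight, then treated 1 hr at 37 C, 5% CO2. Viability read as ATP by CellTiter-Glo luminescence after 30 min at room temperature. Read in the same wells as the m-MPI membrane-potential dye assay.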

Experiment [6] is described as follows: qHTS assay for small molecule disruptors of the mitochondrial membrane potential (AID 720635). Further: potency means the concentration at half of the fitted maximal effect. The method in brief:
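HepG2 cells exposed to compound 1 hr at 37C, then Mito-MPS dye 30 min. Ratio read of aggregate (540/590 nm) versus monomer (490/535 nm) fluorescence.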

A short description of experiment [7]: qHTS assay to test for compound auto fluorescence at 590 nm (red) in HepG2 cells (AID 720674). The method in brief:
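HepG2 cells, 2,000 per well in MEM with 10% FBS, attached overnight at 37 C, then got 23 nL compound or DMSO. After 1 hr at 37 C, 5% CO2, red fluorescence was read at 540/590 nm against Rose Bengal sodium as reference.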

Experiment [8] can be described thus: qHTS assay to test for compound auto fluorescence at 535 nm (green) in HepG2 cells (AID 720675).
The nature of experiment [9]: qHTS assay to test for compound auto fluorescence at 460 nm (blue) in HEK293 cells (AID 720678). The method in brief:
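Blue read-out at excitation 405 nm and emission 460 nm follows overnight compound exposure of HEK293 cells at 37C in 5% CO2. Activity is given as auto fluorescence equivalency to triamterene.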

Experiment [10] is described as follows: qHTS assay to test for compound auto fluorescence at 590 nm (red) in HEK293 cells (AID 720679). The method, boiled down: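 Red channel, Ex/Em 540/590nm; signal expressed as equivalency to Rose Bengal sodium. HEK293, 2,000 cells/well, 10% dialyzed FBS; 23 nL compound pinned after 4-5 hr attachment; overnight 37C/5% CO2 before reading.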

As for `c1ccc2cc3ccccc3cc2c1`, the Potency result in experiment [1], in experiment [2], in [3], in experiment [4], in experiment [5] and in experiment [7] was “inactive” in each case. The Potency result in experiment [8] and in [10] was “inactive” each time. Also, the Potency in experiment [6] was 5.01 µM (active) and 34.4 µM (active). Also, the molecule was called inactive in experiment [9].

As for `C1CN(SSN2CCOCC2)CCO1`, the Potency entry in experiment [1], in experiment [2], in experiment [3], in experiment [4], in experiment [5] and in [7] was “inactive” each time. In addition, the Potency entry in experiment [8] and in [10] was “inactive” throughout. In addition, in experiment [6], the Potency was 61.1 µM (active). Further, in experiment [9], the molecule was classed as inactive.

On to `OC[C@@H](O)[C@@H](O[C@@H]1O[C@H](CO)[C@H](O)[C@H](O)[C@H]1O)[C@H](O)[C@@H](O)CO`, for which the Potency entry in experiment [1], in experiment [2], in experiment [3], in experiment [4], in experiment [5] and in [6] was “inactive” each time. Besides, the Potency entry in [7], in experiment [8] and in experiment [10] was “inactive” each time. Moreover, in [9], the molecule was called inactive.

Take `c1ccc2c(c1)ccc1cc3c(ccc4ccccc43)cc12`: the Potency in experiment [1] was 12.1 µM (active); in experiment [2] it was 853 nM (active) and 959 nM (active). The Potency result in experiment [3], in [4], in [5], in experiment [6], in experiment [7] and in experiment [8] was “inactive” each time. Further, the Potency entry in experiment [10] was “inactive”. Further, the outcome in [9] was inactive.

On to `Cc1ccc(C(C)(C)C)cc1`, for which the Potency entry in [1], in [2], in [3], in [4], in experiment [5] and in experiment [6] was “inactive” in each case. The Potency entry in experiment [7], in experiment [8] and in experiment [10] was “inactive” in each case. In experiment [9], the molecule was called inactive.

Consider `[O-]/[N+](=N\O)c1ccccc1`, for which the Potency result in [1], in [2], in experiment [3], in experiment [4], in experiment [5] and in experiment [6] was “inactive” throughout. For the same molecule, the Potency entry in experiment [7], in [8] and in experiment [10] was “inactive” each time. The outcome in [9] was inactive.

In the case of `Cc1ccc2c(c1)C(=O)OC2=O`, the Potency result in experiment [1], in experiment [2], in experiment [3], in [4], in experiment [5] and in [6] was “inactive” each time. The Potency result in experiment [7], in [8] and in [10] was “inactive” in each case. In [9], the molecule was called inactive.

On to `Nc1ccc(O)c(N)c1`, for which the Potency entry in [1], in [2], in experiment [3], in [5], in [7] and in experiment [8] was “inactive” each time. In addition, the Potency result in [10] is “inactive”. Besides, the Potency is 54.1 µM (active) and 61.1 µM (active) in experiment [4]; 10.8 µM (active) and 4.86 µM (active) in experiment [6]. Moreover, the molecule was called inactive in experiment [9].

Consider `NCCOCCO`, for which the Potency result in experiment [1], in [2], in [3], in experiment [4], in experiment [5] and in experiment [6] was “inactive” throughout. Also, the Potency entry in [7], in [8] and in experiment [10] was “inactive” throughout. Further, the outcome in [9] was inactive.

Consider `[Na+]`, for which the Potency entry in experiment [1], in experiment [2], in experiment [3], in [4], in experiment [5] and in experiment [6] was “inactive” in each case. Moreover, the Potency entry in experiment [7], in experiment [8] and in experiment [10] was “inactive” in each case. Also, the result in experiment [9] was inactive.

As for `C=CCOC(=O)C(=C)C`, the Potency entry in experiment [1], in experiment [2], in experiment [3], in experiment [4], in experiment [5] and in [7] was “inactive” throughout. For the same molecule, the Potency result in [8] and in [10] was “inactive” in each case. In addition, the result in experiment [9] was inactive.

Take `CCCCCCCC/C=C\CCCCCCCC(=O)O`: the Potency result in experiment [1], in [2], in experiment [3], in [4], in experiment [5] and in [6] was “inactive” each time. Besides, the Potency entry in [7], in experiment [8] and in experiment [10] was “inactive” throughout. Also, in [9], the call was inactive.

As to `C=CC(=O)OCCCC`, the Potency entry in [1], in experiment [2], in experiment [3], in experiment [4], in experiment [5] and in experiment [6] was “inactive” each time. The Potency result in experiment [7], in experiment [8] and in [10] was “inactive” each time. In addition, the result in [9] was inactive.

Consider `CCCCCCCCCCCCCO`, for which the Potency entry in experiment [1], in [2], in experiment [3], in [4], in experiment [5] and in experiment [6] was “inactive” in each case. The Potency result in experiment [7], in experiment [8] and in experiment [10] was “inactive” in each case. The outcome in experiment [9] was inactive.

Consider `CC(=O)OC(C)C`, for which the Potency entry in experiment [1], in [2], in experiment [3], in experiment [4], in experiment [5] and in experiment [6] was “inactive” each time. The Potency result in experiment [7], in [8] and in [10] was “inactive” in each case. For the same molecule, in [9], the molecule was classed as inactive.

For the molecule `CCCCCC1C(=O)CCC1CC(=O)OC` (configuration not stated), the Potency result in experiment [1], in experiment [2], in [3], in [4], in experiment [5] and in experiment [6] was “inactive” throughout. In addition, the Potency result in [7], in experiment [8] and in experiment [10] was “inactive” throughout. For the same molecule, the result in experiment [9] was inactive.

As to `CNC[C@H](O)c1ccc(O)c(O)c1`, the Potency result in experiment [1], in experiment [2], in experiment [3], in experiment [4], in experiment [5] and in experiment [7] was “inactive” throughout. For the same molecule, the Potency entry in experiment [8] and in experiment [10] was “inactive” in each case. In experiment [9], the molecule was classed as inactive.

`C=CCCCCCCCCCC`: the Potency entry in [1], in experiment [2], in experiment [3], in [4], in [5] and in [6] was “inactive” each time. The Potency result in experiment [7], in experiment [8] and in experiment [10] was “inactive” in each case. Besides, in [9], the call was inactive.

With `O=C(O)c1ccc(O)cc1`, the Potency entry in [1], in experiment [2], in experiment [3], in [4], in experiment [5] and in [6] was “inactive” throughout. Besides, the Potency entry in experiment [7], in [8] and in [10] was “inactive” each time. Moreover, the result in experiment [9] was inactive.

`COc1ccc(C(=O)c2ccccc2O)c(O)c1`: the Potency entry in experiment [1], in experiment [2], in [3], in [4], in experiment [5] and in experiment [7] was “inactive” throughout. In addition, the Potency result in experiment [8] and in experiment [10] was “inactive” in each case. The Potency in experiment [6] is 8.04 µM (active) and 8.61 µM (active). The molecule was classed as inactive in [9].

Turning to `C=C1C[C@H]2[C@@H]3C=C(C)C4=CC(=O)CC[C@]4(C)[C@H]3CC[C@]2(C)[C@@]1(OC(C)=O)C(C)=O`, the Potency entry in [1], in experiment [2], in experiment [3], in experiment [4], in experiment [5] and in [7] was “inactive” in each case. For the same molecule, the Potency result in experiment [8] and in experiment [10] was “inactive” in each case. The result in [9] was inactive.

Turning to `ClC/C=C/CCl`, the Potency entry in [1], in [2], in experiment [3], in [4], in [5] and in experiment [6] was “inactive” each time. For the same molecule, the Potency result in experiment [7], in experiment [8] and in experiment [10] was “inactive” each time. Besides, the call in experiment [9] was inactive.

For the molecule `COC(=O)C(C)Oc1ccc(Oc2ncc(C(F)(F)F)cc2Cl)cc1` (configuration not stated), the Potency entry in experiment [1], in experiment [2], in experiment [3], in experiment [4], in [5] and in [6] was “inactive” throughout. In addition, the Potency entry in experiment [7], in experiment [8] and in experiment [10] was “inactive” in each case. The call in experiment [9] was inactive.
